Read-out in assay [1]: Transforming Growth Factor (TGFB1), TGFB1 (gene 7040)
In words: LTEA_HepaRG_TGFB1: Life Technologies and Expression Analysis (LTEA) Assay for Transforming Growth Factor (TGFB1) Transporter using HepaRG (AID 2283533; active means hit-call score of the fitted dose curve at least 0.9, where 1 is the maximum; inactive means score below 0.9). The settings on record: mRNA level, 48 h; actives raise or lower the signal. A digest of the protocol:
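Differentiated human HepaRG cells in serum-free induction medium were exposed in duplicate for 48 h to eight concentrations (top 100 uM, half-log steps, 0.5% DMSO). TGFB1 mRNA was quantified by qRT-PCR, normalized to ACTB, GAPDH, POLR2A, and fitted bidirectionally against DMSO.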

Read-out in assay [2]: TIMP1, TIMP1 (gene 7076)
In words: LTEA_HepaRG_TIMP1: Life Technologies and Expression Analysis (LTEA) Assay for TIMP1 using HepaRG (AID 2283534; active means hit-call score of the fitted dose curve at least 0.9, where 1 is the maximum; inactive means score below 0.9;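 on outcome: TaqMan qRT-PCR signal normalized to ACTB GAPDH and POLR2A housekeeping genes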). The settings on record: mRNA level, 48 h; actives raise or lower the signal. A digest of the protocol:
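Differentiated human HepaRG cells in serum-free induction medium were exposed 48 h to chemicals (8 half-log concentrations, top 100 uM, 0.5% DMSO). TIMP1 mRNA was quantified by TaqMan qRT-PCR, normalized to ACTB/GAPDH/POLR2A; bidirectional fit versus DMSO.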

Read-out in assay [3]: Tumor necrosis factor receptor 1 (TNFRSF1A), TNFRSF1A (gene 7132)
In words: LTEA_HepaRG_TNFRSF1A: Life Technologies and Expression Analysis (LTEA) Assay for Tumor necrosis factor receptor 1 (TNFRSF1A) using HepaRG (AID 2283535; active means hit-call score of the fitted dose curve at least 0.9, where 1 is the maximum; inactive means score below 0.9). The settings on record: mRNA level, 48 h; actives raise or lower the signal. The procedure, abridged:
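Differentiated human HepaRG cells were exposed in duplicate for 48 h in serum-free induction medium to eight concentrations (top 100 uM, half-log steps, 0.5% DMSO). TNFRSF1A mRNA was quantified by qRT-PCR, normalized to ACTB, GAPDH and POLR2A, then fitted bidirectionally against DMSO.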

Read-out in assay [4]: Thyroid Hormone Responsive (THRSP), THRSP (gene 7069)
In words: LTEA_HepaRG_THRSP: Life Technologies and Expression Analysis (LTEA) Assay for Thyroid Hormone Responsive (THRSP) using HepaRG (AID 2283536; active means hit-call score of the fitted dose curve at least 0.9, where 1 is the maximum; inactive means score below 0.9). As to conditions: mRNA level, 48 h; actives raise or lower the signal. The procedure, abridged:
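Differentiated HepaRG cells treated 48 h in serum-free induction medium with 8 half-log concentrations up to 100 uM (0.5% DMSO), duplicates. THRSP mRNA by TaqMan qRT-PCR normalised to ACTB, GAPDH, POLR2A; bidirectional fit versus DMSO.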

Read-out in assay [5]: Cellular tumor antigen p53 (Homo sapiens) (UniProt P04637)
In words: LTEA_HepaRG_TP53: Life Technologies and Expression Analysis (LTEA) Assay for Tumor Protein P53 (TP53) using HepaRG (AID 2283537; active means hit-call score of the fitted dose curve at least 0.9, where 1 is the maximum; inactive means score below 0.9). As to conditions: mRNA level, 48 h; actives raise or lower the signal. A digest of the protocol:
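TP53 transcript measured by qRT-PCR, normalized to three housekeeping genes, after 48 h treatment of human HepaRG cultures with chemicals from 100 uM downward in half-log steps (0.5% DMSO vehicle, serum-free induction medium). Up- or down-regulation fitted against DMSO.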

Read-out in assay [6]: UDP glucuronosyltransferase (UGT1A1), UGT1A1 (gene 54658)
In words: LTEA_HepaRG_UGT1A1: Life Technologies and Expression Analysis (LTEA) Assay for UDP glucuronosyltransferase (UGT1A1) using HepaRG (AID 2283538; active means hit-call score of the fitted dose curve at least 0.9, where 1 is the maximum; inactive means score below 0.9). The settings on record: mRNA level, 48 h; actives raise or lower the signal. A digest of the protocol:
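Readout is UGT1A1 transcript level by qRT-PCR, normalized to three housekeeping genes, after 48 h chemical treatment of HepaRG cells. Concentrations ran from 100 uM down in half-log steps with 0.5% DMSO, and gain or loss relative to DMSO was fitted.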

Read-out in assay [7]: X-box binding protein 1 (XBP1), XBP1 (gene 7494)
In words: LTEA_HepaRG_XBP1: Life Technologies and Expression Analysis (LTEA) Assay for X-box binding protein 1 (XBP1) using HepaRG (AID 2283540; active means hit-call score of the fitted dose curve at least 0.9, where 1 is the maximum; inactive means score below 0.9). The settings on record: mRNA level, 48 h; actives raise or lower the signal. A digest of the protocol:
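Differentiated human HepaRG cells in serum-free induction medium were exposed in duplicate for 48 h to eight half-log concentrations up to 100 uM in 0.5% DMSO. XBP1 mRNA was quantified by qRT-PCR, normalised to ACTB, GAPDH and POLR2A, with bidirectional fitting against DMSO.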

Assay [8] can be described thus: LTEA_HepaRG_LDH_cytotoxicity: Cytotoxicity Assessment in the Life Technologies and Expression Analysis (LTEA) Assay (AID 2283563).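 On AC50: LDH activity released into spent culture medium as a marker of cell death.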 A digest of the protocol: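 Differentiated human HepaRG cells, plated 48 h beforehand, were switched to serum-free induction medium and exposed for 48 h to eight half-log concentrations (top 100 uM) in 0.5% DMSO. LDH was measured in spent medium; activity was fitted relative to DMSO vehicle.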

The nature of assay [9]: TOX21_p53_BLA_p2_viability: Viability Assessment in the Tox21 HCT-116 p53 Agonism Beta-lactamase Assay, Phase 2 (AID 2283591).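 Further: compound exposure lasted 16 h at 37 °C; actives lower the ATP signal meaning cytotoxicity.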 A digest of the protocol:
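HCT116 p53-bla cells, 4000/well, dosed after 5 h plating (217-fold dilution of DMSO stocks) and incubated 16 h at 37C. Viability taken as cellular ATP by CellTiter-Glo luminescence after 30 min RT; signal loss marks cytotoxicity.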

For assay [10], the target named is Cellular tumor antigen p53 (Homo sapiens) (UniProt P04637). In words: TOX21_p53_BLA_p2_ratio: Tox21 HCT-116 p53 Agonism Beta-lactamase Assay, Ratio, Phase 2 (AID 2283592). The procedure, abridged: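 HCT116 cells carrying a p53-responsive beta-lactamase reporter were plated, incubated 5 h at 37C, then dosed with compounds in DMSO (217-fold dilution) for 16 h. CCF4-AM substrate was added for 2 h at room temperature; the 460/530 nm emission ratio gave gain-of-signal activity relative to DMSO.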

Assay [11] has the same target. As to the kind of experiment: TOX21_p53_BLA_p3_ratio: Tox21 HCT-116 p53 Agonism Beta-lactamase Assay, Ratio, Phase 3 (AID 2283596). A digest of the protocol:
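HCT116 p53-bla cells (4000/well) given compound in DMSO (217-fold dilution) after 5 h, incubated 16 h at 37C. CCF4-AM substrate 2 h at room temperature; 460/530 nm emission ratio, gain fitted against DMSO.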

Assay [12] has the same target. In words: TOX21_p53_BLA_p5_ratio: Tox21 HCT-116 p53 Agonism Beta-lactamase Assay, Ratio, Phase 5 (AID 2283599). The procedure, abridged:
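HCT-116 p53-bla cells (4000/well) plated 5 h, dosed with compound (217-fold DMSO dilution) for 16 h at 37 C; CCF4-AM substrate 2 h at room temperature. Activity is the 460/530 nm emission ratio (405 nm excitation), fitted in gain-of-signal direction versus DMSO.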

The nature of assay [13]: TOX21_p53_BLA_p5_viability: Viability Assessment in the Tox21 HCT-116 p53 Agonism Beta-lactamase Assay, Phase 5 (AID 2283600). A digest of the protocol: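 Cells were plated at 4000/well, rested 5 h at 37C, then given compounds in DMSO (217-fold dilution) for 16 h at 37C, 5% CO2. Following the CCF4-AM beta-lactamase read, CellTiter-Glo was added and luminescence was read after 30 min at room temperature.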

The target in assay [14] is Cellular tumor antigen p53 (Homo sapiens) (UniProt P04637). In words: TOX21_p53_BLA_p4_ratio: Tox21 HCT-116 p53 Agonism Beta-lactamase Assay, Ratio, Phase 4 (AID 2283601). A digest of the protocol: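 HCT-116 p53 beta-lactamase reporter cells (4000/well) preincubated 5 h, then compound (217-fold dilution of DMSO stock) for 16 h at 37C. CCF4-AM substrate added 2 h at room temperature; 460/530 nm emission ratio fitted upward versus DMSO.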

Assay [15] can be described thus: Tanguay_ZF_120hpf_MORT_legacy: (Legacy) Oregon State University Tanguay Lab 120 Hour Post-fertilization zebrafish Assay for Mortality (AID 2283633).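 On AC50: fitted as increase in binary mortality versus DMSO negative control.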 A digest of the protocol:
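Dechorionated Tropical 5D wild-type zebrafish embryos, one per well from 6 hpf, were statically exposed at 28C in the dark until 120 hpf (0.64% DMSO final). Mortality was scored as present/absent by brightfield microscopy, fitted positively versus DMSO.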

Assay [16] in a line: Tanguay_ZF_120hpf_YSE_legacy: (Legacy) Oregon State University Tanguay Lab 120 Hour Post-fertilization zebrafish Assay for Yolk Sac Edema (AID 2283634). A digest of the protocol:
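Tropical 5D wild-type embryos, dechorionated with pronase at 4 hpf, were exposed singly from 6 hpf to 120 hpf under static, sealed, dark conditions at 28C with 0.64% DMSO final. Yolk sac edema was scored present/absent by brightfield microscopy.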

A short description of assay [17]: TOX21_p53_BLA_p3_viability: Viability Assessment in the Tox21 HCT-116 p53 Agonism Beta-lactamase Assay, Phase 3 (AID 2283593).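 Further: cells exposed to compound for 16 h before reading.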 A digest of the protocol:
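HCT116 cells, 4000/well, dosed 5 h after plating by pin transfer (217-fold dilution from DMSO stock) and incubated 16 h at 37C, 5% CO2. Viability read as ATP luminescence with CellTiter-Glo after 30 min at room temperature.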

Assay [18] can be described thus: TOX21_p53_BLA_p4_viability: Viability Assessment in the Tox21 HCT-116 p53 Agonism Beta-lactamase Assay, Phase 4 (AID 2283597).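 Further: hits lower the luminescence signal meaning cytotoxicity.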 The procedure, abridged: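 HCT116 p53-bla cells (4000/well) rested 5 h at 37C, then received compounds in DMSO (217-fold dilution) for 16 h at 37C, 5% CO2. CellTiter-Glo was added after the CCF4-AM read, and luminescence was read after 30 min at room temperature.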

Values joined by “and” are separate entries in the source; they are usually repeats but may differ in a detail not shown here. Identical values can stand only once. Inconclusive results are not listed. Where a structure was tested more than once in an assay, its records may differ in their call. Active and inactive are the calls of the source. How the source made its calls, unless noted: active means hit-call score of the fitted dose curve at least 0.9, where 1 is the maximum; inconclusive means response in the unintended direction; inactive means score below 0.9.

Broadly, the AC50 is the concentration at which the activity in the assay is half-maximal.

Cellular tumor antigen p53 (Homo sapiens), sequence (P04637 whole entry, looked up): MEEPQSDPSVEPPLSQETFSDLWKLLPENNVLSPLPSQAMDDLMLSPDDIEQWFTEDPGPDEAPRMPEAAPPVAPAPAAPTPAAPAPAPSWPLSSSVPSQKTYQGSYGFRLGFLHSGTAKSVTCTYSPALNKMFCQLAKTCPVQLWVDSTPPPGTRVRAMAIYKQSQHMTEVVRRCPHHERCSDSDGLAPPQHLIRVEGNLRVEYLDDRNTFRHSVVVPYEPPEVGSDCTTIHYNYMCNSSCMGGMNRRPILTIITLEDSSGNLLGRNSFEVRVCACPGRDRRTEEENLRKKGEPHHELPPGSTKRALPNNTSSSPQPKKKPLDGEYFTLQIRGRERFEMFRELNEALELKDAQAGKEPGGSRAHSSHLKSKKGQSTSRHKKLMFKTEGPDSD

Consider `CNC(=O)Oc1ccccc1OC(C)C`, for which the compound was called inactive in assay [1], in [2], in assay [3], in assay [4], in assay [5] and in assay [7]. The compound was classed as inactive in assay [8], in [9], in assay [10], in [11], in assay [12] and in assay [13]. In addition, the outcome in assay [14], in assay [15] and in [16] was inactive. The AC50 in assay [6] is 0.633 µM (active).
For `CC[C@H](C)[C@H]1O[C@]2(C=C[C@@H]1C)C[C@@H]1C[C@@H](C/C=C(\C)[C@@H](O[C@H]3C[C@H](OC)[C@@H](O[C@H]4C[C@H](OC)[C@@H](O)[C@H](C)O4)[C@H](C)O3)[C@@H](C)/C=C/C=C3\CO[C@@H]4[C@H](O)C(C)=C[C@@H](C(=O)O1)[C@]34O)O2` (tested in a mixture with another compound), the concentration at half-maximal activity (AC50) in assay [1] was 55.3 µM (active); in assay [2], 11.7 µM (active); in assay [3], 51.4 µM (active); in assay [5], 6.99 µM (active); in assay [8], 22.1 µM (active); in assay [9], 9.13 µM (active) and 43.5 µM (active). The AC50 in [10] was 17.6 µM (active); in assay [17] it was 15.9 µM (active); in assay [11] it was 28.7 µM (active); in assay [18], 6.67 µM (active) and 35.5 µM (active); in assay [12], 31.4 µM (active); in [13], 7.91 µM (active) and 42.1 µM (active). Further, the AC50 in assay [15] was 13.9 µM (active). For the same compound, the result in assay [4], in [7], in assay [10], in [17], in assay [12] and in [14] was inactive. For the same compound, in assay [16], the compound was called inactive.
As to `Clc1ccccc1-c1nnc(-c2ccccc2Cl)nn1`, the call in assay [1], in [2], in assay [3], in assay [7], in [8] and in assay [15] was inactive. Further, in assay [16], the call was inactive. For the same compound, the AC50 is 50 µM (active) in [4] and 10.7 µM (active) in assay [6].

The values above are taken from PubChem BioAssay (EPA / NIEHS).
